Compound activity from PubChem.
Rows were chosen to be rich in hits. Some 0.9% of all compounds tested hit in one or more screens of this group.
PPARg SRC-1 ag: promotes SRC-1 coactivator recruitment by human PPARgamma | P37231 | PPARgamma-SRC-1 coactivator recruitment biochemical assay | activation, % at 8 µM | 0.41% of 200,000 active | AID 631; in the data active = activation above about 19%;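 also: 0% = DMSO and 100% = reference agonist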
Target sequence (P37231 whole entry, looked up): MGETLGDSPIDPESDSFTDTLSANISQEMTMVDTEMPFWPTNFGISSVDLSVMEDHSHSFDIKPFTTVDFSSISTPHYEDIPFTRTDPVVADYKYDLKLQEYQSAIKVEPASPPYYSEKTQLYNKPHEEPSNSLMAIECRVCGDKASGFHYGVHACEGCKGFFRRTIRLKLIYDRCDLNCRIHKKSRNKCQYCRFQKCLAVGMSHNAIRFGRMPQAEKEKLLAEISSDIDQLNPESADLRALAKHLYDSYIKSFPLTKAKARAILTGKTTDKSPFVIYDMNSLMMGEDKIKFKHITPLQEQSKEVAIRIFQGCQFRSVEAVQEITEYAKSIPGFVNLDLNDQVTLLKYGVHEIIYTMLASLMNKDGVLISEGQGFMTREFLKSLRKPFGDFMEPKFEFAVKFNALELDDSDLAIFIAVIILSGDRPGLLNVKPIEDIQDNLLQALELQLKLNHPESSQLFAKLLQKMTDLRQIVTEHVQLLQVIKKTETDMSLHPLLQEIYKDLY
PPARg SRC3 recr: agonists of human PPARgamma SRC-3 coactivator recruitment; activation, % at 8 µM; 0.26% of 200,000 active; biochemical PPARgamma/SRC-3 coactivator recruitment assay; P37231; AID 731; in the data active = activation above about 23%;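 also: 0% = DMSO and 100% = reference agonist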
SRC3 TRFRET art: TR-FRET artefact, counter-screen to PPARgamma/SRC-3 agonist assay; PPARgamma/SRC-3 format; stronger effect = higher value; TR-FRET ratio at 8 µM; 0.39% of 99,000 active; in the data active = TR-FRET ratio above about 2000
SRC1 TRFRET art: counter-screen for PPARgamma SRC-1 recruitment agonists: TR-FRET artefact | TR-FRET detection artefact counter-screen, emission ratio; stronger effect = higher value | TR-FRET ratio at 8 µM | 0.34% of 99,000 active | AID 1051; in the data active = TR-FRET ratio above about 2300
PPARg SRC-2 ag: agonists of SRC-2 recruitment by human PPARgamma; PPARgamma LBD-SRC-2 recruitment, biochemical; 0.34% of 200,000 active; activation, % at 8 µM;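 also: 0% = vehicle and 100% = reference agonist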
SRC2 TRFRET art: counter-screen for PPARgamma SRC-2 recruitment agonists: TR-FRET artefact; AID 1049; TR-FRET ratio at 8 µM; 0.4% of 200,000 active; stronger effect = higher value; in the data active = TR-FRET ratio above about 2000
PPARg SRC2 ag: human PPARgamma SRC-2 recruitment agonism, confirmation | shares compounds with PPARg SRC3 recr | biochemical SRC-2 recruitment by PPARgamma | activation, % at 8 µM | 52% of 790 active;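 also: 0% = vehicle alone and 100% = reference agonist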
PPARg SRC1 conf: human PPARgamma SRC-1 recruitment agonism, confirmation. shares compounds with PPARg SRC3 recr. 43% of 790 active. activation, % at 8 µM. PPARgamma–SRC-1 coactivator recruitment biochemical assay; in the data active = activation above about 20%;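 also: 0% = vehicle wells and 100% = reference agonist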
PPARg SRC3 ag: human PPARgamma SRC-3 recruitment agonism, confirmation | shares compounds with PPARg SRC3 recr | biochemical PPARgamma-SRC-3 coactivator recruitment, agonist mode | activation, % at 8 µM | 29% of 790 active; in the data active = activation above about 24%;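 also: 0% = vehicle wells and 100% = reference agonist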
Active calls of the source: *; / = not tested or not shown. Rule as the data show it, unless noted: active = activation above about 22%; inactive = the rest.

SMILES	PPARg SRC-1 ag	PPARg SRC3 recr	SRC3 TRFRET art	SRC1 TRFRET art	PPARg SRC-2 ag	SRC2 TRFRET art	PPARg SRC2 ag	PPARg SRC1 conf	PPARg SRC3 ag
CCCCc1nc2sc3c(SCC(=O)NCc4ccco4)ncnc3c2c2c1CCC2	22*	10	/	/	7	1710	38*	26*	26*
O=C(CSc1ncnc2c1oc1ccccc12)Nc1cccc(F)c1	25*	43*	/	/	22*	1746	30*	24*	20
N#Cc1cc2c(nc1SCc1ccccc1)CCCC2	7	1	1643	2031	2	1574	/	/	/
O=C(CN(Cc1cccs1)C(=O)CNS(=O)(=O)c1ccc(F)cc1)NCc1ccco1	2	4	/	/	-1	1568	/	/	/
NC(=O)c1cc(NC(=O)c2cc(Br)c(Br)s2)cc(C(N)=O)c1	3	2	1452	1949	-2	1694	/	/	/
O=C(CN1C(=O)C2C3C=CC(C3)C2C1=O)NCCC1=CCCCC1 (stereo not drawn)	-12	-10	/	/	-7	1361	/	/	/
Cn1c(SCC(=O)c2ccc3c(c2)Cc2ccccc2-3)nnc1-c1cccc(N)c1	-1	4	1597	1664	-7	1592	/	/	/
CC(C)c1c(C#N)c(N)nc(SCC(=O)c2cc3ccccc3oc2=O)c1C#N	8	-6	1619	1872	10	1505	/	/	/
CN1/C(=C/c2cc[n+](C)c3ccccc23)C=Cc2ccccc21	33*	26*	2217*	2343*	42*	1994*	5	4	5
O=c1[nH]c(S)nc2sc3c(c12)CCCC3	23*	13	2183*	2564*	29*	2002*	17	11	12
CN(C)CCN1C(=O)C(O)=C(C(=O)c2cc3ccccc3o2)C1c1cccc(Br)c1 (stereo not drawn)	36*	58*	/	/	45*	2387*	38*	26*	26*
NS(=O)(=O)c1ccc(CCNC(=O)c2cc(-c3ccccn3)nc3ccc(Br)cc23)cc1	22*	15	2530*	2153	11	1850	5	5	6
CC(=O)Nc1ccc(C(=O)Nc2ccc(S(=O)(=O)N3CCCC3)cc2)cc1	9	5	1576	2097	10	1618	/	/	/
O=C(NCc1nc2ccccc2[nH]1)c1ccc(S(=O)(=O)N2CCOCC2)cc1	3	1	/	/	6	1535	/	/	/
C(=Nc1cccc2c(N=Cc3ccco3)cccc12)c1ccco1	26*	20	1941	2290	22*	1870	9	6	6
Cc1ccc(S(=O)(=O)NCc2ccc(C(=O)N3CCc4ccccc4C3)cc2)cc1	9	0	1742	1823	2	1465	/	/	/
CC(C)Cn1[nH]c2c3c(ccc2c1=O)C(=O)c1ccccc1C3=O	15	26*	/	/	20	1610	5	4	5
O=C(Cc1ccc(Cl)cc1)Nc1ccc2oc(-c3ccncc3)nc2c1	6	1	/	/	9	1678	/	/	/
CCOC(=O)c1c(N=CN(C)C)c(C#N)n2c1CCC2	-5	3	/	/	-10	1505	/	/	/
O=C1c2ccccc2C(=O)c2c1ccc1c(=O)n(-c3ccccc3)[nH]c21	10	2	1724	1572	6	1455	/	/	/
CSc1nc2sc3c(c2c2nnnn12)CCCC3	45*	70*	/	/	20	2081*	50*	39*	26*
CCOC(=O)C1CCN(C(=O)CSc2cc(=O)n(CC)c3ccccc23)CC1	44*	62*	/	/	53*	2661*	40*	27*	27*
Cc1cc(=O)oc2c1ccc1oc(/C(=N/O)c3ccccc3)c(C)c12	6	6	/	/	4	1650	/	/	/
C#CCNC(=O)C1=C[C@H](C2CCCCC2)C[C@H](OCc2ccc(CO)cc2)O1	24*	2	1716	1703	15	1615	1	1	1
CCc1cc2cc(C(=O)Nc3ccc(F)cc3)sc2s1	15	21	/	/	39*	2237*	25*	17	15
SMILES	PPARg SRC-1 ag	PPARg SRC3 recr	SRC3 TRFRET art	SRC1 TRFRET art	PPARg SRC-2 ag	SRC2 TRFRET art	PPARg SRC2 ag	PPARg SRC1 conf	PPARg SRC3 ag
CCOC(=O)c1sc(=S)n(-c2ccccc2)c1SC	-3	3	/	/	-1	1626	/	/	/
Cc1nnc(N2C(=O)C(O)=C(C(=O)c3ccco3)C2c2ccc(C(C)C)cc2)s1 (stereo not drawn)	27*	10	2243*	2626*	33*	2173*	19	12	11
CCCC1O[C@@H]2CC3C4CCC5=CC(=O)C=C[C@]5(C)C4C(OC(C)=O)C[C@]3(C)[C@]2(C(=O)COC(C)=O)O1 (stereo partly drawn)	60*	47*	/	/	38*	1573	42*	49*	48*
Cc1ccc(-c2csc3nnc(SCC(=O)Nc4cccc(C)n4)n23)cc1	21*	10	/	/	10	1744	4	5	5
CCOc1ccc2c(c1)nc(SCC(=O)c1ccc(Br)s1)n2C	20*	28*	/	/	29*	1968	35*	26*	25*
COC(=O)c1c(NC(=O)COC(=O)c2ccc(C)s2)sc2c1CCCCC2	-1	0	1742	1447	7	1436	/	/	/
COc1cc(OC)cc(C(=O)Nc2ccc(S(=O)(=O)Nc3nc(C)cc(C)n3)cc2)c1	-1	-4	1512	1792	1	1488	/	/	/
c1ccc2sc(N3CCOCC3)nc2c1	6	-1	/	/	9	1698	/	/	/
NNc1nc2c(-c3ccc(Cl)cc3)nnn2c2ccccc12	11	6	1621	1516	2	1573	/	/	/
O=C(COc1ccc2ccccc2c1)NCCNC(=O)COc1ccc2ccccc2c1	38*	47*	/	/	39*	2532*	52*	48*	34*
CN1CCC/C1=C/C=C1\SC(=S)NC1=O	14	11	1794	2166	24*	1675	1	3	3
Cc1nnc(N2C(=O)C(O)=C(C(=O)c3ccco3)C2c2ccc(F)cc2)s1 (stereo not drawn)	28*	49*	/	/	38*	2061*	41*	32*	28*
CCCc1cc(=O)[nH]c(SCC(=O)N(C)Cc2ccccc2)n1	3	5	/	/	9	1409	/	/	/
CC1=C(OC(=O)c2ccc(Br)cc2)C(C)(C)C(c2ccccc2)OC1=O (stereo not drawn)	10	8	/	/	8	1418	/	/	/
CC(C)(C)c1ccc(-c2n[nH]c(=S)n2C2CCCC2)cc1	5	9	/	/	9	1511	/	/	/
CCOc1ccc(NC(=S)NC(C)C(c2ccccc2)N2CCN(C)CC2)cc1 (stereo not drawn)	8	2	1519	1662	3	1416	/	/	/
Cc1cc(NC(=O)COc2ccc3oc4ccccc4c3c2)no1	27*	11	/	/	21	1701	12	13	7
CC(=O)Nc1ccc(C2NC(=O)c3ccccc3O2)cc1 (stereo not drawn)	5	4	/	/	-3	1749	/	/	/
